In PubChem BioAssay AID2330 (Broad Institute, 2010) one finds inhibition data, which are given here for 62 molecules.

Each structure is given as a SMILES string. About 2,800 (7.6%) of roughly 37,000 compounds were called active. About 1% were inconclusive and are not listed. No stated cut-off is given here; in the data, active means inhibition above about 80%; inconclusive means no clear call, values can overlap the other calls; inactive means below that. The entries come from a sample that favours actives as a whole.

The assay can be described thus: NOMO-1 AML cell viability reduction, primary screen, STK33 inhibitor project, CellTiter-Glo luminescence (AID 2330). Particulars: NOMO-1 AML viability, 72 h, hits give high values, concentration not given here. (Cellular ATP, detected with luciferase, serves as a proxy for viable cell number.)
`Cc1noc(C)c1NC(=O)Nc1ccc2c(c1)C(=O)N([C@@H](C)CO)C[C@H](C)[C@@H](CN(C)C(=O)Nc1ccccc1)O2`: the inhibition is -19% (inactive).
Consider `COc1cc(O)cc(C)c1C(=O)OC1C(CO)OC(n2ccc(=O)[nH]c2=O)C1OC(C)=O` (configuration not stated), for which the inhibition is 6.97% (inactive).
Regarding `C[C@@H]1CN([C@@H](C)CO)C(=O)c2cccc(NC(=O)C3CC3)c2O[C@@H]1CN(C)Cc1ccccc1`, the inhibition is 4.47% (inactive).
Turning to `C[C@@H]1CN([C@H](C)CO)C(=O)c2cc(NS(=O)(=O)c3cn(C)cn3)ccc2O[C@@H]1CN(C)Cc1ccc(C(=O)Nc2ccccc2N)cc1`, the inhibition was 20.1% (inactive).
As to `CC(C)NC(=O)N(C)C[C@@H]1Oc2c(NC(=O)c3nc4ccccc4s3)cccc2C(=O)N([C@H](C)CO)C[C@H]1C`, the inhibition is -10.2% (inactive).
In the case of `C[C@H]1CN([C@@H](C)CO)C(=O)c2cccc(NC(=O)Nc3ccc(C(F)(F)F)cc3)c2O[C@@H]1CN(C)Cc1ccccc1`, the inhibition was 72.2% (inactive).
In the case of `O=C(CSc1nnc(-c2ccncc2)n1-c1ccccc1)Nc1ccc(Cl)c(Cl)c1`, the inhibition was 33.8% (inactive).
For the molecule `CC(C)(C)c1nc(=S)[nH][nH]1`, the inhibition was 17.3% (inactive).
With `Cc1ccc(-c2nc(S(=O)(=O)c3ccc(Br)cc3)c(SCC(N)=O)o2)cc1` the figure was 11.1% (inactive); with `CC1(C)CC[C@@]2(C(=O)O)C(C1)C1=CCC3[C@@]4(C)CC[C@H](O)C(C)(C)C4CC[C@@]3(C)[C@]1(C)C[C@H]2O` (some centres not stated), 108% (active).
As to `COc1ccc(Cl)cc1NC(=O)CSc1nnc(-c2ccc(Cl)c(Cl)c2)n1C`, the inhibition was 17.7% (inactive).
With `O=C(c1cc2ccccc2oc1=O)N(Cc1ccc(F)cc1)Cc1ccco1`, the inhibition is -0.0617% (inactive).
For `Cc1ccnc(NC(c2cccc([N+](=O)[O-])c2)c2ccc3ccc(C)nc3c2O)c1` (configuration not stated), the inhibition is 101% (active).
In the case of `Cc1sc2ncnc(SCC(=O)Nc3ccccc3)c2c1-c1ccccc1`, the inhibition is 26.6% (inactive).
With `COc1ccc(NC(=O)N(C)C[C@H]2Oc3ccc(NC(=O)NC(C)C)cc3CC(=O)N([C@H](C)CO)C[C@H]2C)cc1` the figure was 3.6% (inactive); with `C[C@H](CO)N1C[C@H](C)[C@H](CN(C)C)Oc2ccc(NC(=O)Nc3ccc(F)cc3)cc2CC1=O`, -3.06% (inactive); with `CC(=O)Nc1ccc(Nc2c3c4c(cccc4[nH]c2=O)C(=O)c2ccccc2-3)cc1`, 115% (active).
With `COc1ccc(S(=O)(=O)N(C)C[C@H]2Oc3ccc(NS(=O)(=O)c4ccc(C)cc4)cc3CC(=O)N([C@@H](C)CO)C[C@@H]2C)cc1` the figure was 16.4% (inactive); with `C[C@@H]1CN([C@@H](C)CO)C(=O)c2cccc(NC(=O)Nc3ccc(F)cc3)c2O[C@H]1CN(C)C(=O)Nc1ccc(F)cc1`, -5.44% (inactive).
As to `COC(=O)C1=C[C@H](O[C@@H]2O[C@H](CO)[C@@H](O)[C@H](O)[C@H]2O)C[C@H]2[C@]3(C)C[C@@H](c4ccoc4)OC(=O)[C@H]3CC[C@@]12C`, the inhibition is 22.8% (inactive).
As to `CS(=O)(=O)N(CC(=O)Nc1ccc(F)c(F)c1)c1ccccc1F`, the inhibition was -8.09% (inactive).
As for `COc1ccc(NC(=O)Nc2ccc3c(c2)C(=O)N([C@@H](C)CO)C[C@@H](C)[C@H](CN(C)Cc2ccc(Cl)c(Cl)c2)O3)cc1`, the inhibition was 39.3% (inactive).
`O=C(CSc1nc2sc3c(c2c(=O)[nH]1)CCC3)Nc1ccccc1C(F)(F)F`: the inhibition is 26% (inactive).
Regarding `C[C@@H]1CC[C@]2(C(=O)O)CC[C@]3(C)C(=CCC4[C@@]5(C)CC[C@H](O)[C@](C)(C(=O)O)C5CC[C@]43C)C2[C@]1(C)O` (some centres not stated), the inhibition was 29.2% (inactive).
With `Cn1nnc2cc(C(=O)N(CCO)c3ccccc3)ccc21`, the inhibition is -5.36% (inactive).
In the case of `C=CC(C)(O)CCC1(C)C2=C(C(OC(C)=O)C(OC(C)=O)C1C)C(C)(C)CCC2` (configuration not stated), the inhibition is 115% (active).
Regarding `C[C@@H]1CN([C@H](C)CO)C(=O)c2cc(NC(=O)Cn3cnnn3)ccc2O[C@@H]1CN(C)Cc1ccc(C(F)(F)F)cc1`, the inhibition is 21.9% (inactive).
As to `C=CC1(C)C=C2CCC3C(C)(C)C(O[C@@H]4O[C@@H](CO)[C@H](O)[C@H]4O)CCC3(C)C2CC1O[C@@H]1O[C@H](C)[C@@H](OC)[C@H](O)[C@H]1O` (some centres not stated), the inhibition is 14% (inactive).
In the case of `Cc1ccc(NC(N)=O)cc1`, the inhibition is 0.872% (inactive).
Regarding `COc1ccc(CN(C)C[C@@H]2Oc3ccc(NC(=O)NC(C)C)cc3C(=O)N([C@@H](C)CO)C[C@H]2C)cc1`, the inhibition was 11.8% (inactive).
With `COc1cc(C2OC(c3cc(OC)c(OC)c(OC)c3)C(C)C2C)cc(OC)c1OC` (configuration not stated) the figure was 7.55% (inactive).
In the case of `Cc1ccc(S(=O)(=O)Nc2ccc3c(c2)C(=O)N([C@@H](C)CO)C[C@@H](C)[C@@H](CN(C)Cc2ccncc2)O3)cc1`, the inhibition was 22.8% (inactive).
For the molecule `C[C@@H]1CN([C@H](C)CO)C(=O)c2cccc(NC(=O)c3nc4ccccc4s3)c2O[C@H]1CN(C)S(=O)(=O)c1ccc(Cl)cc1`, the inhibition is 61.5% (inactive).
The value for `COc1ccc(NC(=O)N(C)C[C@@H]2Oc3c(NS(=O)(=O)c4ccc(OC)cc4)cccc3C(=O)N([C@H](C)CO)C[C@@H]2C)cc1` was 14.6% (inactive); that for `COc1ccc(NC(=O)c2ccc(OCC(=O)Nc3ccccc3F)cc2)cc1Cl` was 19.2% (inactive); that for `COc1ccc(NC(=O)Nc2ccc3c(c2)C(=O)N([C@@H](C)CO)C[C@H](C)[C@@H](CN(C)C(=O)NC2CCCCC2)O3)cc1` was -2.68% (inactive).
With `CC(C)NC(=O)N(C)C[C@H]1Oc2c(NC(=O)C3CCCCC3)cccc2C(=O)N([C@@H](C)CO)C[C@H]1C` the figure was -7.34% (inactive); with `C[C@H]1CN([C@@H](C)CO)C(=O)c2cccc(NS(=O)(=O)c3ccccc3)c2O[C@@H]1CN(C)C(=O)Nc1ccc(C(F)(F)F)cc1`, -8.64% (inactive); with `CC(C)NC(=O)Nc1ccc2c(c1)C(=O)N([C@@H](C)CO)C[C@@H](C)[C@H](CN(C)Cc1ccc(Cl)c(Cl)c1)O2`, 44.5% (inactive).
With `Cc1ccc(C)c(S(=O)(=O)NC(C)C(=O)Nc2ccc(Br)cc2F)c1` (configuration not stated) the figure was 1.68% (inactive).
Consider `C[C@H](CO)N1C[C@H](C)[C@@H](CN(C)S(=O)(=O)c2ccc(Cl)cc2)Oc2ccc(NS(=O)(=O)c3cn(C)cn3)cc2C1=O`, for which the inhibition is 13.1% (inactive).
Regarding `C[C@H]1CN([C@@H](C)CO)C(=O)c2cc(NC(=O)Cc3cn(C)c4ccccc34)ccc2O[C@H]1CN(C)CC1CCCCC1`, the inhibition was 15% (inactive).
Consider `COc1ccc(NC(=O)Nc2ccc3c(c2)CC(=O)N([C@@H](C)CO)C[C@H](C)[C@@H](CN(C)S(=O)(=O)c2cn(C)cn2)O3)cc1`, for which the inhibition is -12.8% (inactive).
As for `S=c1nc2c(cnn2-c2ccccc2)c(Nc2ccccc2)[nH]1`, the inhibition was 12% (inactive).
In the case of `C[C@@H]1CN([C@@H](C)CO)C(=O)c2cc(NC(=O)c3ccncc3)ccc2O[C@@H]1CN(C)Cc1ccncc1`, the inhibition was -12.5% (inactive).
The value for `CC(C)NC(=O)N(C)C[C@H]1Oc2ccc(NC(=O)CCCCCC(=O)Nc3ccccc3N)cc2CC(=O)N([C@@H](C)CO)C[C@H]1C` was 7.18% (inactive); that for `COc1ccc(CN(C)C[C@@H]2Oc3ccc(NC(=O)Nc4ccc5c(c4)OCO5)cc3CC(=O)N([C@H](C)CO)C[C@H]2C)cc1` was 8.79% (inactive).
As for `C/C=C(/C)C(=O)O[C@H]1CC(C)(C)C[C@H]2C3=CCC4[C@@]5(C)CC[C@H](O[C@@H]6O[C@H](C(=O)O)[C@@H](O[C@@H]7O[C@H](CO)[C@H](O)[C@H](O)[C@H]7O[C@@H]7O[C@H](CO)[C@@H](O)[C@H](O)[C@H]7O)[C@H](O)[C@H]6O[C@@H]6O[C@@H](C)[C@H](O)[C@@H](O)[C@H]6O)C(C)(C)C5CC[C@@]4(C)[C@]3(C)[C@@H](O)[C@@H](O)[C@@]12CO` (some centres not stated), the inhibition was 119% (active).
As for `C[C@@H]1CN([C@H](C)CO)C(=O)c2cc(NC(=O)CCCCCC(=O)Nc3ccccc3N)ccc2O[C@@H]1CN(C)S(=O)(=O)c1ccc(Cl)cc1`, the inhibition is 53.5% (inactive).
As to `C=C1CCC(C)C(C)(CCC2=CC(OC)OC2=O)C/C=C\C=C\1C(=O)O` (configuration not stated), the inhibition was 9.74% (inactive).
With `CC(=O)N[C@@H](C(=O)O[C@H]1CCC(C)(C)[C@@H]2CCC3=C(COC3=O)[C@@]12C)C(C)C` the figure was 25.2% (inactive); with `CC1(C)CC[C@]2(C(=O)O)CC[C@]3(C)C(=CCC4[C@@]5(C)CC[C@H](OC6O[C@H](CO)[C@@H](O)[C@H](O[C@@H]7O[C@H](CO)[C@@H](O)[C@H](O)[C@H]7O)[C@H]6O)C(C)(C)C5CC[C@]43C)[C@@H]2C1` (some centres not stated), 119% (active).
As to `Cn1c(OCc2cccnc2)nc2c1c(=O)n(Cc1ccc(Cl)c(Cl)c1)c(=O)n2C`, the inhibition was 27.8% (inactive).
Consider `Cc1ccc(S(=O)(=O)N(C)C[C@H]2OCCCC[C@@H](C)Oc3ccc(NS(C)(=O)=O)cc3C(=O)N([C@H](C)CO)C[C@@H]2C)cc1`, for which the inhibition is 20.5% (inactive).
With `C[C@H]1CN([C@@H](C)CO)C(=O)Cc2cc(NC(=O)Nc3ccc(F)cc3)ccc2O[C@H]1CN(C)S(=O)(=O)c1ccccc1`, the inhibition was 108% (active).
On to `C=CCn1c(=O)c(C(=O)NCc2ccccn2)c(O)c2ccccc21`, for which the inhibition is -12.4% (inactive).
On to `COc1ccc(S(=O)(=O)N(C)C[C@@H]2Oc3ccc(NC(=O)Cc4cn(C)c5ccccc45)cc3C(=O)N([C@H](C)CO)C[C@H]2C)cc1`, for which the inhibition was 3.23% (inactive).
The value for `C[C@@H]1CN([C@H](C)CO)C(=O)c2cccc(NC(=O)Nc3cccc4ccccc34)c2O[C@@H]1CN(C)Cc1ccccc1` was 47.5% (inactive); that for `C[C@H](CO)N1C[C@H](C)[C@H](CN(C)Cc2ccc(Oc3ccccc3)cc2)Oc2c(NC(=O)CCCCCC(=O)Nc3ccccc3N)cccc2C1=O` was 139% (active); that for `Cc1nnc(SCc2ccc(C(=O)c3ccc(Cl)cc3)o2)n1-c1ccccc1` was -16.2% (inactive).
For the molecule `C[C@@H]1CN([C@@H](C)CO)C(=O)c2cccc(NC(=O)c3ccc(-c4nccs4)cc3)c2O[C@H]1CN(C)Cc1ccc(Cl)c(Cl)c1`, the inhibition is 97.3% (active).
Turning to `C/C=C(/C)C(=O)O[C@H]1CC(C)(C)C[C@H]2C3=CCC4[C@@]5(C)CC[C@H](O[C@@H]6O[C@H](C(=O)O)[C@@H](O[C@@H]7O[C@H](CO)[C@H](O)[C@H](O)[C@H]7O[C@@H]7O[C@H](CO)[C@@H](O)[C@H](O)[C@H]7O)[C@H](O)[C@H]6O[C@@H]6O[C@@H](C)[C@H](O)[C@@H](O)[C@H]6O)C(C)(C)C5CC[C@@]4(C)[C@]3(C)[C@@H](OC(C)=O)[C@@H](O)[C@@]12COC(C)=O` (some centres not stated), the inhibition was 121% (active).

A word on the inhibition: it is the change of the read-out against control, counted positive when it falls.
